Sampled rows, rich in hits. Any-hit rate of the full collection: about 8%.
KB-3-1 cytotox: kills parental KB-3-1 adenocarcinoma cells | KB-3-1 viability, CellTiter-Glo ATP luminescence, 72 h | Potency, µM (top dose mostly 46.1 µM), actives largely listed as cytotoxic | 400,000 compounds, 1.4% hits | AID 1347075; also: nearly all actives have a fitted effect of over 60% in size
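Cytotoxicity measured as CellTiter-Glo luminescence after 72 h at 37 C. Compound titrations were pinned onto drug-naive KB-3-1 parental adenocarcinoma cells grown in DMEM with 10% FBS, and normalized data fitted to concentration-response curves.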
HT1080NT lethal: kills 2HG-producing HT-1080-NT fibrosarcoma cells; HT-1080-NT fibrosarcoma viability, CellTiter-Glo ATP luminescence, 48 h; AID 686970; Potency, µM (series often up to 46.1 µM), usual class: cytotoxic; 360,000 compounds, 1.6% hits;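 also: NT is the 2HG producing partner of a matched IDH1 knockdown line; nearly all actives have a fitted effect of over 55% in size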
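Fibrosarcoma NT cells, 750 per well in 5% FBS RPMI, were exposed to compound for 48 hours. Viability: CellTiter-Glo luminescence.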
MCF10A rereplic: induces DNA re-replication in MCF 10a normal breast cells. MCF 10A DNA re-replication, Hoechst nuclear intensity, 48 h. Potency, µM (titrated, usually from 46.1 µM), actives largely listed as activators. 350,000 compounds, 2.9% hits; also: nearly all actives have a fitted effect of over 50% in size
KB-V1 cytotox: kills drug-selected multidrug resistant KB-V1 cells. KB-V1 MDR cells viability, CellTiter-Glo, 72 h. Potency, µM (titrated, usually from 46.1 µM), usual class: cytotoxic. 400,000 compounds, 3.4% hits; also: nearly all actives have a fitted effect of over 60% in size
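Potencies derive from concentration-effect curves fitted to normalized luminescence (CellTiter-Glo) of KB-V1 cells treated for 72 h at 37 degrees C in phenol-red-free DMEM containing 10% FBS.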
HT1080 IDH1KD tx: HT-1080 IDH1 knockdown cell toxicity (counter line). AID 686971. HT-1080 IDH1 knockdown viability, ATP luminescence, 48 h. 360,000 compounds, 2% hits. Potency, µM (highest dose often 46.1 µM), actives largely listed as cytotoxic
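Luminescent ATP read-out (CellTiter-Glo, 10 min at room temperature) after 48 h compound exposure at 37 °C gave viability of IDH1-knockdown HT-1080 cells. Activity was normalised to DMSO and cell-free wells, then fitted as concentration-response curves.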
SW480 rerep: DNA re-replication induction in SW480 cells | SW480 DNA re-replication, Hoechst DNA content imaging, 48 h | 340,000 compounds, 1.8% hits | AID 624297 | Potency, µM (top dose mostly 46.1 µM), hits mostly activators; also: nearly all actives have a fitted effect of over 55% in size
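Per well, 250 cells were exposed to pinned compound for 48 hr. Nuclear DNA was visualised with Hoechst (40 min, 37 C) and total object intensity recorded by fluorescence scanning.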
Hits are given with their value; 0 = inactive; ? = inconclusive; - = not tested or not shown; [ ] = another dose, or the depositor's remark. Calls follow the shape of the dose curve; as a rule, active = well fitted curve in the direction sought with a large enough effect; inconclusive = small, poorly fitted or top-dose-only effect, or another doubt; inactive = no such curve, though single readings can be large; an effect the other way counts as inactive or inconclusive.

SMILES	KB-3-1 cytotox	HT1080NT lethal	MCF10A rereplic	KB-V1 cytotox	HT1080 IDH1KD tx	SW480 rerep
CC(=O)c1c(C)oc2ccc(N(C(=O)c3ccncc3)S(=O)(=O)c3ccc(F)cc3C)cc12	?	-	-	0	-	-
CC(C)(C)C(=O)NC(c1ccccc1)c1c(O)ccc2ccccc12 (centres undefined)	0	0	0	0	0	0
Nc1ccc2nn(-c3cccc4ccccc34)nc2c1	0	0	9.2µM	0	0	18µM
COc1ccc(C2(C)NC(=O)N(CC(=O)c3cc(C)n(C4CC4)c3C)C2=O)cc1OC (centres undefined)	?	0	0	23µM	0	0
COC(=O)c1ccc(COc2ccccc2/C=C(\C#N)C(=O)Nc2ccc(C)cc2)cc1	0	0	?	0	0	0
COCCCNCCOCCOc1ccc(C)cc1Br	0	0	0	0	0	0
Cc1c(C)c2c(c(C)c1OC(=O)CCC(=O)O)CC[C@@](C)(CCC[C@H](C)CCC[C@H](C)CCCC(C)C)O2	-	-	0	-	-	0
CNC(=O)C[C@H]1C(=O)N(c2ccccc2)C[C@@H]1Cc1ccccc1	0	0	-	0	0	-
CCn1c2ccccc2c2nnc(SCN3C(=O)c4ccccc4C3=O)nc21	?	0	0	8.2µM	0	0
CCc1ccccc1NC(=O)C1CCN(C2=NS(=O)(=O)C(c3ccc(C)c(C)c3)=C2C)CC1	0	-	-	0	-	-
COc1c(Cl)cccc1-c1cn2ccccc2n1	0	?	0	11.6µM	?	0
CN(CC(=O)Nc1cccc(F)c1)CC(=O)Nc1cccc2ccccc12	?	0	0	0	0	0
CC(=O)OCCSc1c(-c2ccccc2)c2cc(Cl)ccc2[nH]c1=O	0	0	0	23.1µM	0	0
N#Cc1c(Cl)cccc1N1CCSCC1	?	0	-	23.1µM	0	-
COc1ccc(C2=Nn3c(nnc3-c3cccnc3)SC2)cc1OC	0	0	0	?	0	0
Cc1noc(C)c1COc1ccccc1C(=O)Nc1cccc(S(=O)(=O)N(C)C)c1	0	0	0	15µM	0	0
O=S(=O)(c1ccc(Cl)cc1)n1ccc(-c2cccc(OCc3c(F)cccc3Cl)c2)n1	0	0	0	0	0	0
COc1ccc(OCCN2CCC(C(=O)NC(c3ccc(F)cc3)c3ccc4ccccc4n3)CC2)cc1 (centres undefined)	?	?	-	0	?	-
O=C(N/N=C/c1c[nH]c2ccccc12)c1cc(-c2ccccc2)n[nH]1	0	?	0	0	?	0
CC1=C(C(=O)Nc2ccc(Cl)cc2)C(C(C)C)n2nc(SCc3cccc(C)c3)nc2N1 (centres undefined)	0	-	-	?	-	-
Clc1ccc(OCCCNCc2ccccc2)c(Br)c1	0	?	?	21µM	?	?
COc1ccc2c(c1)c1c(c(=O)n(-c3ccccc3C)c(=O)n1CC(=O)Nc1c(C)cccc1C)n2C	0	-	-	0	-	-
COc1ccc(OC)c(-c2cc(C3CCN(c4ncccc4[N+](=O)[O-])CC3)[nH]n2)c1	?	?	0	?	?	0
COC(=O)NC(=C(Cl)Cl)S(=O)(=O)c1ccccc1	16.4µM	0	7.31µM	18.4µM	0	?
COc1ccc(OC)c(NC(=O)CCc2nc(-c3ccc(C)cc3)no2)c1	0	-	-	?	-	-
SMILES	KB-3-1 cytotox	HT1080NT lethal	MCF10A rereplic	KB-V1 cytotox	HT1080 IDH1KD tx	SW480 rerep
O=C1CCc2cc(-c3csc(-c4ccc(O)cc4)n3)ccc2N1	0	-	-	0	-	-
CCn1c(/C=C/c2ccccc2C)nc2ccccc2c1=O	0	0	?	0	0	0
CC1C/C(=N\Nc2ccc(S(N)(=O)=O)cc2[N+](=O)[O-])CC(C)(C)C1 (centres undefined)	0	?	21µM	0	?	0
COc1ccc(NC(=O)c2c(Cl)n(C)c3ccccc23)cc1	2.9µM	18µM	16µM	5.8µM	?	?
CC(Sc1nc2ccccc2s1)C(=O)NC1CCCc2ccccc21 (centres undefined)	0	0	?	20.6µM	0	0
COc1ccc(OC)c(CN2CCN(C(=O)c3cccs3)CC2)c1	0	0	0	21µM	0	0
CCOc1ccccc1CNC(=O)C1CCN(Cc2cc3ccccc3n2Cc2ccccc2)CC1	0	-	-	0	-	-
Cn1cc(CNCc2cnc3ccccn23)c(-c2ccc(Oc3ccccc3)cc2)n1	0	0	0	0	0	0
CCOc1ccc(-c2nnn(CC(=O)NCc3ccccc3)n2)cc1	6.5µM	0	?	?	0	?
O=C(COC(=O)Cc1ccccc1[N+](=O)[O-])Nc1nnc(-c2ccccc2)o1	0	0	18µM	?	0	0
CCOC(=O)c1sc2ncn(CC(=O)Nc3cc(C)cc(C)c3)c(=O)c2c1C	0	-	-	0	-	-
COc1ccccc1NC(=O)C(Cc1ccccc1)NS(=O)(=O)c1ccc2c(c1)c(=O)n(C)c(=O)n2C (centres undefined)	0	-	-	0	-	-
CCOc1ccc(NC(=O)Nc2cc(C)ccc2F)cc1	0	?	0	13µM	?	0
CC1(C)C(=O)Nc2ccccc2N1C(=O)COC(=O)c1cccc(O)c1	0	0	0	0	0	?
CN(C)CCc1c[nH]c2ccc(CC3COC(=O)N3)cc12 (centres undefined)	-	-	0	-	-	0
CCOc1cccc(-c2nnc3sc(COc4ccc(C)cc4)nn23)c1	0	0	0	0	0	0
CC(Oc1cccc(Cl)c1)C(=O)Nc1cc(S(=O)(=O)N2CCOCC2)ccc1N1CCCCC1 (centres undefined)	?	0	13µM	18µM	0	0
O=C(CSc1nc2cc(Cl)c(Cl)cc2[nH]1)c1ccc2c(c1)OCO2	15µM	0	0	8.2µM	0	0
COc1cccc(/C=C/c2ccnc3ccccc23)c1OC	0	-	-	0	-	-
CSc1ccc(/C=C2\C=Cc3cc([N+](=O)[O-])ccc32)cc1	?	-	-	0	-	-
CC1=C(C(=O)Nc2cccnc2)C(c2ccc(F)cc2)n2nc(-c3cccc(C)c3)nc2N1 (centres undefined)	0	-	-	0	-	-
CNC(=O)C1(C)Cc2c(-c3ccc4c(c3)OCO4)ccnc2O1 (centres undefined)	0	0	-	0	0	-
COc1cccc2cc(C(=O)Nc3ccc(CC(=O)O)cc3)c(=O)oc12	0	-	-	0	-	-
CCOc1ccc(N(CC(=O)Nc2ccccc2C)S(=O)(=O)c2c(C)noc2C)cc1	5.8µM	4.6µM	2.6µM	?	3.7µM	3.3µM
O=S(=O)(NCC(O)c1ccccc1)c1ccc(-c2ccccn2)s1 (centres undefined)	0	0	?	?	0	23µM
O=C(O)c1cccc(COc2ccc3c(c2)CCC3)c1	0	0	0	0	0	0

Compound activity: PubChem BioAssay, National Center for Advancing Translational Sciences (NCATS)
